In the library only some 5.6% were active in any assay of this set; here they are far more common.
CtBP-E1A blk: inhibitors of CtBP/E1A interaction; AlphaScreen GST-E1A/His-CtBP binding, 1536-well; stronger effect = lower value; activity change, % (no concentration beside the values); hit rate 0.49% among 340,000; AID 651724; in the data active = activity change below about -65%; inconclusive = mostly about -30% to -63%
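GST-E1A and His-tagged CtBP (125 nM each as 5X stock) were preincubated with pin-transferred compound for 2 h at 37 °C in the dark, then glutathione donor and nickel acceptor beads were added for 1 h before AlphaScreen reading.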
VP16 counter: inhibits Gal4-VP16 luciferase reporter, ROR gamma counter-screen; hit rate 3.5% among 310,000; Drosophila S2 Gal4-VP16 UAS-luciferase, luminescence, 20 h; Potency, µM (doses to about 53.6 µM), inactives show top-dose activity, negative = inhibition, actives largely listed as inhibitors; AID 2546;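 note: Gal4-VP16 expression switched on by copper sulfate through the metallothionein promoter; potency is the fitted concentration of half-maximal effect; nearly all actives have a fitted effect of over 50% in size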
RORg inh: blocks mouse ROR gamma transcriptional activity | P51450 | Drosophila S2 Gal4-RORgamma UAS-luciferase reporter, 20 h | Potency, µM (titrated, usually from 53.6 µM), without a hit: at the top dose activity change, negative = inhibition, actives largely listed as inhibitors | hit rate 5.4% among 310,000; note: potency is the fitted concentration of half-maximal effect; nearly all actives have a fitted effect of over 60% in size
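Luciferase reporter read in Schneider cells carrying Gal4-RORγ (mouse) and UAS-Photinus luciferase; cells given compound 1 h before 700 uM copper sulfate induction, then incubated 20 h at ambient temperature.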
PKM2 activator: PKM2 (human) enzyme activation; P14618; purified PKM2, Kinase-Glo ATP luminescence, activation; response scale: 0% is enzyme alone, no compound; Potency, µM (top dose mostly 57.5 µM), inactives show at the top dose activation, usual class: activators; hit rate 0.34% among 260,000; note: potency is the fitted concentration of half-maximal effect; nearly all actives have a fitted effect of over 55% in size
Target sequence (P14618 whole entry, looked up): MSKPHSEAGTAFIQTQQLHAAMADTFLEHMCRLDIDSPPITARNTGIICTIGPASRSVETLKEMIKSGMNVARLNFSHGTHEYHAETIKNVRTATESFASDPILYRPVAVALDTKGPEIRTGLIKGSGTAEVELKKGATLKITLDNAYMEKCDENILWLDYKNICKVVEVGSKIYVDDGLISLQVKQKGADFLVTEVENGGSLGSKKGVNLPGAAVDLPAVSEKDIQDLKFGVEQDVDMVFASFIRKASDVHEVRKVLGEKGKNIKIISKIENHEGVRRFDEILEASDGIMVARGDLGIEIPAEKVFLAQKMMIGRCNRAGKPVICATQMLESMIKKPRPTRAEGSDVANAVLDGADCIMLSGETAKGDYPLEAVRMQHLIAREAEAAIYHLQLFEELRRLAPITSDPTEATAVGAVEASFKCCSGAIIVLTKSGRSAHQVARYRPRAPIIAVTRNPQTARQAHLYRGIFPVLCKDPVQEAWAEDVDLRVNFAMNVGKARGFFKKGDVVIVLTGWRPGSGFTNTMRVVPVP
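ATP formation by purified human PK-M2, quantified via coupled luciferase luminescence after 1 h at room temperature with 0.1 mM ADP and 0.5 mM PEP final.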
Six1-Eya2 inh: blocks human Six1 binding to Eya2. Q15475+O00167. AlphaScreen GST-Six1/His-Eya2 binding, biochemical; stronger effect = lower value. activity change, % (no concentration beside the values). hit rate 0.56% among 360,000. AID 651725; in the data active = activity change below about -65%; inconclusive = mostly about -30% to -63%
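Compounds are tested against tagged Six1 and Eya2 proteins bridged by glutathione donor and nickel acceptor beads; after a one-hour incubation at 37 °C without light, AlphaScreen emission is recorded.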
* hit, by the source's call; ? = inconclusive; / = no result given; [ ] = remark or other dose. Unless noted, calls come from the whole dose curve; as a rule, active = well fitted curve in the direction sought with a large enough effect; inconclusive = small, poorly fitted or top-dose-only effect, or another doubt; inactive = no such curve, though single readings can be large; an effect the other way counts as inactive or inconclusive. % is set by controls: 0 for no effect and ±100 for the full control effect.

SMILES | CtBP-E1A blk | VP16 counter | RORg inh | PKM2 activator | Six1-Eya2 inh
CCN(CC)c1ccc(/C=N/n2nnnc2N)c(O)c1 | -1 | ? | 20% | -4% | 5
C[C@@H]1CN([C@H](C)CO)C(=O)CCCn2cc(nn2)CO[C@H]1CN(C)C(=O)Nc1cccc(Oc2ccccn2)c1 | -22 | / | / | / | 5
c1ccc(-c2ccc(-c3csnn3)cc2)cc1 | 10 | 4% | -12% | -4% | 12
O=C(O)c1cccc(Cl)c1Cl | / | 2% | -1% | / | /
CC1CCCC(C)N1C(=O)COC(=O)COc1ccc(C#N)cc1 (stereo not drawn) | -5 | / | / | / | -3
CCOC(=O)c1ccc(NC(=O)c2nn(C)cc2Br)cc1 | 2 | 0% | 7% | -8% | 4
COc1ccc(-c2nc(-c3ccc(NC(=O)c4ccncc4)cc3)no2)cc1OC | 0 | -10% | ? | -2% | -4
CN(Cc1nc(-c2ccncc2)no1)S(=O)(=O)c1ccccc1 | 11 | 9% | 2.5µM* | 10% | 13
Cc1cccc(N=c2oc3cc(O)ccc3cc2C(N)=O)c1 | -19 | 14µM* | 11µM* | -1% | -23
O=C(NC(=S)NCCC1=CCCCC1)c1ccccc1Br | 7 | 3.2µM* | 3.5µM* | 0% | -1
CC1CCCCN1C(=S)NC(=O)c1ccccc1 (stereo not drawn) | 6 | / | / | / | 8
O=C(N/N=C/c1ccc2c(c1)OCO2)c1cccnc1 | 0 | 18% | -23% | -12% | 2
Cc1cc(C)cc(NC(=S)N2CCC(c3nc4ccccc4s3)CC2)c1 | -14 | 11µM* | 4.5µM* | -2% | -17
CCCCN(Cc1ccco1)C(=O)Cn1ncc2c(=O)oc3ccc(C)cc3c21 | -2 | -3% | 1.4µM* | 6% | 8
Fc1ccc(CNc2ccc(N3CCN(Cc4ccccc4)CC3)cc2)cc1 | -74* | -2% | 17% | 0% | -72*
Oc1ccc(CN2CCN(c3ccccc3)CC2)c2cccnc12 | -75* | 1µM* | 1.3µM* | 7% | -74*
OC[C@@H]1OC(O)[C@@H](O)[C@H](O)[C@@H]1O (stereo partly drawn) | / | 3% | -4% | / | /
COc1ccc(-c2nc(CSCC(=O)NCCCN3CCCC3=O)c(C)o2)cc1 | 9 | 11µM* | -24% | / | 2
CCC/C(O)=C1\C(=O)CCCC1=NCCc1c(C)[nH]c2ccc(OC)cc12 | -19 | 1% | -5% | -17% | -11
CCOc1ccc(NC(=S)Nc2ccc(OC)cc2)cc1 | -2 | ? | 7.9µM* | -2% | -7
C/C(=N\NC(=O)Cc1ccccc1)c1cccs1 | -1 | -1% | -2% | 1% | 0
N/C(=N\OC(=O)c1ccccc1)c1ccncc1 | 8 | ? | 23% | -20% | 5
COc1ccc(C(CNC(=O)CSc2ccc(Br)cc2C)N2CCOCC2)cc1 (stereo not drawn) | 0 | / | / | / | 1
CCCn1c(N)c(C(=O)COC(=O)c2c(C)noc2C)c(=O)n(C)c1=O | -8 | -14% | 21% | -3% | -17
CC(C)Cc1nnc(NC(=O)c2cc(-c3ccccc3)nc3ccccc23)s1 | -5 | ? | 4.5µM* | -2% | 2
SMILES | CtBP-E1A blk | VP16 counter | RORg inh | PKM2 activator | Six1-Eya2 inh
CC1=NN(c2nc(-c3ccc(Cl)cc3)cs2)C(=O)C1 | 12 | ? | 10µM* | -2% | 5
Cc1ccc(N=Nc2c(C)[nH]n(C(N)=S)c2=O)cc1 | -10 | 0.89µM* | 0.32µM* | 1% | 17
COc1ccc(C=NNc2nc3ccccc3s2)cc1 | -5 | / | / | / | 9
O=C(NCc1ccco1)c1ccc2ccccc2c1 | -2 | 10µM* | ? | -4% | -6
O=C(C1=NN[C@@H]2C(=O)N(c3cccc(C(F)(F)F)c3)C(=O)[C@H]12)c1cnccn1 | 0 | -13% | 5% | 7% | 7
Cn1c(SCC(=O)N/N=C/c2ccc([N+](=O)[O-])s2)nnc1-c1ccccc1 | 0 | 20µM* | 11µM* | 0% | -12
Cc1ccc(-n2nc3cc(C)c(NC(=S)NC(=O)/C=C/c4ccco4)cc3n2)cc1 | 1 | 5µM* | 2.2µM* | 7% | 3
O=C(Nc1ccc(S(=O)(=O)N2CCCC2)cc1)C1CC(=O)N(CCc2ccccc2)C1 (stereo not drawn) | -10 | / | / | / | 1
CC1(C)C[C@@H]1C(=O)N/C(=C\CCCCSC[C@H](N)C(=O)O)C(=O)O | 8 | -3% | -20% | / | -2
Cc1ccc(NC(=O)C(c2ccccc2)N(C)C)cc1Cl (stereo not drawn) | 0 | ? | 18µM* | 2% | 3
CCOC(=O)c1c2c3c(cccc3[nH]c1=O)C(=O)c1ccccc1-2 | ? | 0% | 22% | -10% | ?
Cc1ccc2nc(-c3cc(N)cc(N)c3)oc2c1 | -12 | ? | 2.8µM* | -13% | -13
Cc1ccc(C(=O)NCC(=O)OCc2c(F)cccc2Cl)cc1 | 2 | / | / | / | 23
c1ccc(-c2cn(-c3ccccc3)c3ncnc(NCCCN4CCOCC4)c23)cc1 | -9 | -2% | -17% | 4% | -2
CCCCCS(=O)(=O)CCCCCCCCCCn1c(-c2ccc(O)cc2)c(C)c2cc(O)ccc21 | / | 20µM* | ? | 6% | /
O=C1C(Cl)=C(NCCc2ccccc2)C(=O)N1CCc1ccccc1 | 50 | -10% | 17% | -10% | 49
O=C(CSc1nnc(-c2ccccc2)c(-c2ccccc2)n1)N1CCc2ccccc21 | -1 | 5% | 3.2µM* | -8% | -3
Cc1ccc(NC(=O)Nc2cc(S(C)(=O)=O)ccc2Cl)cc1 | 3 | 20% | 12% | 1% | 12
COc1cccc(-n2cnc3sc(-c4ccccc4)cc3c2=O)c1 | 3 | / | / | / | 0
O=C(N/N=C/c1ccc([N+](=O)[O-])s1)c1ccccc1Br | 4 | 6.3µM* | 1.8µM* | 0% | 4
CC1(C(=O)NNC(=S)NCc2ccco2)CC1(Cl)Cl (stereo not drawn) | -4 | -2% | 8.9µM* | -1% | 0
COc1ccc(/C=C/C(=O)c2ccc(NC(=O)c3cccs3)cc2)cc1OC | -3 | -20% | 2.5µM* | -3% | 0
CCn1c(SCC(=O)Nc2cccc(C)c2)nc2nc3c(cc2c1=O)COC(C)(C)C3 | 2 | 8% | -26% | 14µM* | -20
Cc1ccc(CNC(=O)CC2(CC3=NS(=O)(=O)c4ccccc4N3)CCCC2)cc1 | 1 | ? | 12% | ? | 1
Cc1nc(NC(=O)c2ccc(Cl)cc2)nc2cc3c(cc12)OCO3 | 6 | -12% | 6% | 3% | 12
SMILES | CtBP-E1A blk | VP16 counter | RORg inh | PKM2 activator | Six1-Eya2 inh
Cc1ccc(OCC(=O)N/N=C\c2c(C)[nH]n(-c3ccccc3)c2=O)c([N+](=O)[O-])c1 | -81* | 0.56µM* | 0.5µM* | -1% | -91*
O=C(N/N=C/c1sc2ccccc2c1O)c1cccc2ccccc12 | ? | 4.5µM* | 1.8µM* | -7% | ?
CCOc1ccc(C(=O)Nc2ccccc2C(=O)O)cc1 | -3 | ? | 6.3µM* | -5% | -1
O/N=C/c1ccccc1Oc1ccccc1 | 8 | -7% | 0% | -9% | 0
O=C(CN1C(=O)/C(=C/c2ccc(Cl)cc2)SC1=S)NC1C=CS(=O)(=O)C1 (stereo not drawn) | / | ? | -25% | / | -4
O=C1OC(Nc2cc(Br)cc3cccnc23)c2ccccc21 (stereo not drawn) | -2 | 11µM* | ? | -2% | 0
Cc1[nH]n2c(=O)c3c(nc2c1-c1cccc2ccccc12)CCC3 | 3 | ? | 13µM* | 7% | -7
O=C(COc1cccnc1[N+](=O)[O-])Nc1ccc(S(=O)(=O)N2CCOCC2)cc1 | 7 | -11% | 18% | 0% | -1
